Assay outcomes from PubChem.
Compounds with a hit are over-represented: about 1.7% of the library has one in this group of screens.
PTHR1 agonist – qHTS for PTHR1 Agonists: Primary Screen; Parathyroid hormone/parathyroid hormone-related peptide receptor (Homo sapiens), Q03431; HEK293 GP2 PTHR1 cells, GloSensor cAMP luminescence, 1 h; Potency, µM (doses to about 115 µM), usual class: activators; 410,000 tested, 0.075% active; AID 743266, 2014; also: nearly all actives have a fitted effect of over 55% in size
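HEK-293-derived GP2 cells expressing PTHR1 and a GloSensor cAMP reporter, 3,000/well, plated overnight, given luciferin plus IBMX (each 0.5 mM as added) for 1 h at 37 °C, then compound for 1 h at 37 °C. Luminescence was read after 15 min at room temperature.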
GLP1R inv ag – qHTS of GLP-1 Receptor Inverse Agonists (Inhibition Mode) | Potency, µM (top dose mostly 38.3 µM), hits mostly inhibitors | HEK293 GLP-1R CRE-luciferase, luminescence, 24 h; GLP-1R form is constitutively active | 410,000 tested, 1.6% active; also: nearly all actives have a fitted effect of over 55% in size
Target sequence (P43220 whole entry, looked up): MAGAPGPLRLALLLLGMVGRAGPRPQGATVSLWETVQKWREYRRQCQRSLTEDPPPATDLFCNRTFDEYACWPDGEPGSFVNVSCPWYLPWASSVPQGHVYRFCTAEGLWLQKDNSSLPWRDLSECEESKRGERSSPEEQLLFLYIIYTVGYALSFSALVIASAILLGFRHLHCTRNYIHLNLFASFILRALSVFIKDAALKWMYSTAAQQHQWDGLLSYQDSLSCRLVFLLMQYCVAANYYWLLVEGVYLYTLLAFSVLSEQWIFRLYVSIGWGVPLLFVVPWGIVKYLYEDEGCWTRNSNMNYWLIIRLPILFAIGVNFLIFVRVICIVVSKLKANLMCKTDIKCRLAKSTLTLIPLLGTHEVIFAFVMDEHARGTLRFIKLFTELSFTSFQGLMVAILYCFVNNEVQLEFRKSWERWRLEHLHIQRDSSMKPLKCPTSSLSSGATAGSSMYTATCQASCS
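Assay principle: reduced luminescence from a cAMP-responsive reporter in HEK293 cells co-expressing a constitutively active GLP-1R. Conditions: 24 hr compound incubation, 37 deg C, 5% CO2.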
HEK293 tox – qHTS of GLP-1 Receptor Inverse Agonists: Cytotox Screen; 410,000 tested, 0.13% active; Potency, µM (titrated, usually from 38.3 µM), most hits filed as inhibitors; HEK293 cAMP-luciferase reporter cells, luminescence, 24 h;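 also: loss of luciferase light is scored as toxicity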
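1536-well qHTS counterscreen of the MLSMR; 200 cells/uL, 12 h pre-incubation, 23 nL cpd, 24 h at 37 deg C 5% CO2, luciferase detection reagent, 12 min RT, luminescence. Inhibition = undesired.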
GLP-1R agonist – qHTS of GLP-1 Receptor Agonists | HEK293 GLP-1R CRE-luciferase, luminescence, 4-6 h; cells express a hypersensitive GLP-1R form | Glucagon-like peptide 1 receptor (Homo sapiens), P43220 | 380,000 tested, 0.007% active | Potency, µM (doses to about 45.6 µM), most hits filed as activators
Each line names hits and unclear results; the compound was inactive in the other large screens. Calls follow the shape of the dose curve; as a rule, active = well fitted curve in the direction sought with a large enough effect; inconclusive = small, poorly fitted or top-dose-only effect, or another doubt; inactive = no such curve, though single readings can be large; an effect the other way counts as inactive or inconclusive.

CCCC(=O)O[C@]1(C(=O)COC(=O)CC)[C@@H](C)C[C@H]2[C@@H]3CCC4=CC(=O)C=C[C@@]4(C)[C@@]3(F)[C@H](O)C[C@@]21C	none (no result: PTHR1 agonist, GLP1R inv ag, HEK293 tox)
O=C(/C(=C\c1ccccc1)c1nc2ccccc2[nH]1)c1ccc(Cl)cc1	GLP1R inv ag inconclusive, HEK293 tox inconclusive
CCN(c1ccccc1)S(=O)(=O)c1cc(C(=O)OC2CCOC2=O)ccc1C (configuration not stated)	none
Cc1cc(S(=O)(=O)N2CCN(c3c(C)cccc3C)CC2)ccc1F	GLP1R inv ag inconclusive
CC1CCN(CC(=O)Nc2ccc(S(=O)(=O)N3CCC(C)CC3)cc2)CC1	GLP1R inv ag inconclusive, HEK293 tox inconclusive
Fc1ccc(-n2ncc3c(NCCC4=CCCCC4)ncnc32)cc1	none (no result: GLP-1R agonist)
COC(=O)c1ccc(/C=C2/SC(=S)N(CCCC(=O)Nc3ccc(O)cc3)C2=O)cc1	GLP1R inv ag 7.9µM, HEK293 tox inconclusive
S=c1[nH]nc(C2CCCCC2)n1/N=C/c1ccncc1	GLP1R inv ag 1.78µM
CCOc1ccc(/C(O)=C2/C(=O)C(=O)N(CCCn3ccnc3)C2c2cccs2)cc1Cl (configuration not stated)	none
CCOC(=O)C(CCCOc1ccc(C(C)CC)cc1)C(=O)OCC (configuration not stated)	GLP1R inv ag 10µM
O=c1c2ccccc2nc(SCCN2CCOCC2)n1CCc1ccccc1	GLP1R inv ag 10µM
Cc1ccc(O)c2ncccc12	none (no result: PTHR1 agonist, GLP1R inv ag, HEK293 tox)
Cc1cc(C(=O)N/N=C/c2ccc(OCc3ccccc3)cc2)c(C)o1	GLP1R inv ag 11µM
N=c1c2c(n(Cc3ccc(Cl)cc3)c3c1CCC3)CCC2	none
O=C(NC(=S)N(CCO)Cc1ccccc1)c1cc(Br)ccc1Cl	PTHR1 agonist inconclusive, GLP1R inv ag inconclusive, HEK293 tox inconclusive
Cc1nn(Cc2cccc(C(=O)NC34CC5CC(CC(C5)C3)C4)c2)c(C)c1Br	GLP1R inv ag 2.8µM
CC(C)C(c1nnnn1C(C)(C)C)N1CCC(Cc2ccccc2)CC1 (configuration not stated)	none
CC(C)c1ccc(NC2CCCN(C(=O)CC3CCCC3)C2)cc1 (configuration not stated)	GLP1R inv ag 6.3µM
CC1=C(C(=O)OCc2ccc3c(c2)OCO3)C(c2ccccc2)NC(=O)N1 (configuration not stated)	GLP1R inv ag 3.2µM, HEK293 tox inconclusive
CN(C)c1ccc(C(=S)N2CCN(Cc3ccccc3)CC2)cc1	GLP1R inv ag 11.2µM
N#CC(=C1NC(=O)c2ccccc21)c1nc2ccccc2n1CCO	GLP1R inv ag 10µM
O=C(NC1CC1)c1ccc2sc([C@H]3C[C@H](O)[C@@H](CO)O3)nc2c1	none
CCc1c(C#N)c(SCCC(=O)Nc2ccc(C)cc2)nc2c1C(=O)CC(C)(C)C2	GLP1R inv ag 2.82µM
CCOC(=O)C1=C(N)Oc2ccc3ccccc3c2C1c1ccc(O)cc1 (configuration not stated)	GLP1R inv ag inconclusive
CCC(C)(C)C1CCC2(CC1)NC(=O)N(CC(=O)N(C)Cc1ccc(OC(F)F)cc1)C2=O (configuration not stated)	GLP1R inv ag 1.41µM
Cc1ccc(S(=O)(=O)N2C[C@H]3N(C(=O)OC(C)C)N(C(=O)OC(C)C)C[C@H](OC(=O)NCC4CCCCC4)[C@@]3(O)C2)cc1	GLP1R inv ag 4.47µM, HEK293 tox inconclusive
CC1CCN(S(=O)(=O)c2ccc3c(c2)N(CC(=O)NCCCN2C(C)CCCC2C)C(=O)CO3)CC1 (configuration not stated)	none
CCc1ccc(OCC(=O)NCCN(C)C)c(Br)c1	GLP1R inv ag 10µM
O=C(Cc1ccccc1F)Nc1nc(-c2ccc(F)cc2)cs1	GLP1R inv ag 8.9µM
O=[N+]([O-])c1ccc(N/N=C2\CC3CC=CC23)cc1 (configuration not stated)	GLP1R inv ag 1.3µM, HEK293 tox inconclusive
Cc1ccc(C(=O)Nc2ccc3c(c2)N(C)C(=O)c2ccccc2S3)cc1F	GLP1R inv ag 1.78µM, HEK293 tox inconclusive (no result: GLP-1R agonist)
CCOC(=O)c1[nH]c2c(c1Cc1ccccc1)C(=O)CC(c1ccc(C(C)(C)C)cc1)C2 (configuration not stated)	GLP1R inv ag 11µM (no result: GLP-1R agonist)
O=C(c1ccc(N2CCCC2)c([N+](=O)[O-])c1)N1CCc2ccccc2C1	GLP1R inv ag 4.5µM
COc1ccccc1OCc1ccc(C(=O)c2ccccc2)cc1	GLP1R inv ag inconclusive
O=C(CCCN1C(=O)/C(=C/c2cccc(Br)c2)SC1=S)N1CCOCC1	none
N#C/C(=C\c1ccc(Cl)cc1)c1nc2ncccc2[nH]1	none
COC(=O)c1ccccc1C(=O)c1ccc(OCCN2CCCCC2)cc1	none (no result: PTHR1 agonist, GLP1R inv ag, HEK293 tox)
CCOC(=O)N1CCN(CC(=O)Nc2sc(CC)cc2C(=O)c2ccc(OC)cc2)CC1	GLP1R inv ag 5.62µM
O=S(=O)(c1ccccc1Cl)N1CCC(Cc2ccccc2)CC1	GLP1R inv ag 7.9µM
CC(C)C[C@H](NC(=O)c1[nH]cnc1C(=O)N[C@@H](Cc1ccccc1)C(=O)OC(C)(C)C)C(=O)OC(C)(C)C	GLP1R inv ag 10µM
COCCn1c(C)cc(C(=O)CSc2nc3ccccc3c(=O)n2Cc2ccco2)c1C	none
Cc1ccc(S(=O)(=O)N(CC(O)Cn2c3ccccc3c3ccccc32)c2cccc(C(=O)NCCO)c2)cc1 (configuration not stated)	GLP1R inv ag 13µM
c1ccc2c(c1)OCCOCCOc1ccccc1OCCOCCO2	none
O=C(NNC(=O)c1cccnc1)Nc1cccc(Cl)c1Cl	none
Cc1cnc(CN2CCc3c([nH]c4ccccc34)C2CC(C)C)[nH]1 (configuration not stated)	GLP1R inv ag inconclusive
O=[N+]([O-])c1cc(C(F)(F)F)ccc1NCCc1c[nH]c2ccccc12	GLP1R inv ag inconclusive, HEK293 tox 10µM
Cc1ccc(Cl)cc1-n1ncc2c(NCCC3=CCCCC3)ncnc21	GLP1R inv ag 8.9µM (no result: GLP-1R agonist)
